Experimental findings from PubChem BioAssay AID1986 (Sanford-Burnham Center for Chemical Genomics, 2009) are described below.

This test in a line: cell-free HIV fusion peptide-binding blockers – biochemical, uHTS, fluorescence dequenching, primary screen (AID 1986). The following applies: 30 min, stronger effect = higher value.
Where [1] appears, read: measured here: repeat confirmation average inhibition, at 18.6 µM.

The campaign covered roughly 290,000 compounds. About 890 (0.31%) were called active. The sample holds actives, similar compounds and a random draw of the others, so the mix is not that of the screen. No stated cut-off is given here; in the data, active means inhibition mostly above about 52% (no sharp cut-off); inactive means mostly below about 76%.

Turning to `COc1cccc(NC(=O)N(C2CCCCC2)C(C)c2cccs2)c1` (configuration not stated), for the setting “at 20 µM”, the inhibition was -4.1% (inactive).
Take `CCN(CC)Cc1c(O)ccc2c(=O)c(-c3ccccc3)coc12`: the inhibition (at 20 µM) is -1.9% (inactive).
As for `O=C(NC(=S)Nc1ccc2oc(=O)ccc2c1)c1ccccc1F`, the inhibition (at 20 µM) is -0.2% (inactive).
Consider `O=C(O)c1ccc(/C=N/Nc2nnnn2-c2ccccc2)cc1`, for which the inhibition (at 20 µM) is 2.1% (inactive).
Regarding `COc1ccc(CNC(=O)/C=C/c2ccc(S(=O)(=O)NCc3ccco3)cc2)cc1OC`, the inhibition (at 20 µM) was 0.9% (inactive).
Still for that read-out and setting: then `COc1ccc(NC(=O)c2cc(Br)ccc2Cl)c([N+](=O)[O-])c1`, with -0.4% (inactive).
As for `O=C(CCN1C(=O)/C(=C/c2ccc(Cl)cc2)SC1=S)Nc1cccc(C(=O)O)c1`, the inhibition runs as follows: (at 20 µM) 62.4% (inactive); under setting [1], 2.3%.
As for `CC12C=CC(=O)C=C1CCC1C3CCC(O)(C(=O)CO)C3(C)CC3OC312` (configuration not stated), the inhibition (at 20 µM) is -0.7% (inactive).
On to `CCN(CC)S(=O)(=O)c1ccc(C(=O)Nc2nnc(-c3ccco3)o2)cc1`, for which the inhibition (at 20 µM) was 9.7% (inactive).
Consider `O=C(O)c1c2c(nc3ccccc13)/C(=C/c1ccc(O)cc1)CCC2`, for which the inhibition (at 20 µM) was 6.1% (inactive).
`O=C(NC1CCCC1)C(c1cccs1)N(C(=O)c1csnn1)c1ccccc1F` (configuration not stated): the inhibition (at 20 µM) was 0.9% (inactive).
As to `Nc1nnc(CC(=O)N/N=C/c2ccc([N+](=O)[O-])cc2)s1`, the inhibition (at 20 µM) was -2.4% (inactive).
Still for that read-out and setting: for `CCS(=O)(=O)C1=NN2C(=N)/C(=C\c3ccc(OC(=O)c4ccco4)c(Br)c3)C(=O)N=C2S1` the value was 52.4% (active); for `COc1cc(-c2ccc(Nc3ccccc3C(=O)O)c(OC)c2)ccc1Nc1ccccc1C(=O)O`, 61% (active).
With `O=C1C(=Cc2cccn2-c2ccccc2)C(=O)c2ccccc21`, the inhibition (at 20 µM) is 50.1% (inactive) and the inhibition under setting [1] turned out to be 28.2%.
As to `COc1ccc(/C=C2/N=C(c3cccs3)OC2=O)cc1OC(C)C`, the inhibition reads like this: (at 20 µM) 106% (active); under setting [1], 100%.
With `Cc1ccc(/C=[N+](/C)[O-])cc1`, where the note is “at 20 µM”, the inhibition was -1.3% (inactive).
In the case of `O=C(N=c1ccn(-c2nc3ccccc3nc2NS(=O)(=O)c2ccc(Cl)cc2)cc1)c1ccccc1Cl`, for the setting “at 20 µM”, the inhibition was 102% (active).
The same measure, in the same setting: for `COc1cc(N2CCCC2)c(OC)cc1/C=C(/C#N)c1ccc(F)cc1` the value was 15.6% (inactive); for `CC(C)(C)C1C/C(=C/c2ccccn2)C(=O)/C(=C/c2ccccn2)C1` (configuration not stated), 3.1% (inactive).
On the same count and under the same terms, then `C=Cc1ccc(C(=O)NC2CCCN(Cc3ccccc3F)C2)cc1` (configuration not stated), with 1.1% (inactive); and `Oc1ccc2ccccc2c1C=Nc1ccccc1Br`, with 0.3% (inactive).
For `CCCN1C(=O)/C(=C/c2c(NCCCOCC)nc3c(C)cccn3c2=O)SC1=S`, under “at 20 µM”, the inhibition is 8.4% (inactive).
For `COc1ccc(-c2nc(N3CCCCCC3)sc2C(=O)c2ccccc2)cc1`, where the note is “at 20 µM”, the inhibition was 0.2% (inactive).
Regarding `Cc1cc[n+](-c2[nH]c(=O)sc2/C=N/N=C(\[O-])c2ccncc2)cc1C`, the inhibition (at 20 µM) was 0% (inactive).
As for `CC(C)=C1C(=O)NN(c2ccc(C)c(Cl)c2)C1=O`, for the setting “at 20 µM”, the inhibition was 66.4% (active).
Consider `COc1ccc(-c2csc(NC(=O)c3ccccc3S(C)(=O)=O)n2)cc1`, for which the inhibition (at 20 µM) is 0.4% (inactive).
Turning to `CC(C)NCc1cc(Br)ccc1OCc1ccccc1`, the inhibition (at 20 µM) was 0.8% (inactive).
On the same count and under the same terms, then `COc1ccc(/C=N\NS(=O)(=O)c2ccc(Br)cc2)cc1COc1ccccc1[N+](=O)[O-]`, with -1.1% (inactive); and `CCN(CC)c1ccc2c(C)c(Cl)c(=O)oc2c1`, with 4.7% (inactive).
Regarding `Cc1cc(OCC(=O)NCc2cccnc2)c2c(C)c(Cc3ccccc3)c(=O)oc2c1`, the inhibition (at 20 µM) is 1.1% (inactive).
Consider `COC/C=C/C1=CC2=CC(=O)C(C)(OC(=O)CCC(=O)OC)C(=O)C2=CO1` (configuration not stated), for which the inhibition (at 20 µM) is 45% (inactive).
`Nc1c(C(=O)NC2CC2)sc2nc3c(c(-c4ccco4)c12)CC/C3=C/c1ccco1`: the inhibition runs as follows: (at 20 µM) 64.6% (inactive); under setting [1], 21.7%.
As to `COC(=O)CCSCC(=O)Nc1ccc(S(=O)(=O)N2CCOCC2)cc1OC`, the inhibition (at 20 µM) is 0.8% (inactive).
On the same count and under the same terms, then `CN(CC(=O)NC1CCCCC1)S(=O)(=O)c1ccc2c(c1)c(=O)n(C)c(=O)n2C`, with -0.8% (inactive); and `Cc1ccc(C2C(C#N)=C(N)SC(N)=C2C#N)cc1`, with -0.7% (inactive); and `COc1ccc(NC(=O)C23CC4CC(C2)CC(n2cnc(Br)n2)(C4)C3)c(OC)c1`, with -1.5% (inactive).
`COc1cc(/C=C2\C(=O)NN(c3ccccc3)C2=O)cc([N+](=O)[O-])c1O`: the inhibition (at 20 µM) is 32.8% (inactive).
For the molecule `Cc1c(C(=O)N2CCCC2)sc(NC(=O)c2cccs2)c1C#N`, the inhibition (at 20 µM) is 3.6% (inactive).
Regarding `O=Cc1ccc2noc(-c3ccc(Cl)cc3)c2c1`, the inhibition (at 20 µM) was 28.2% (inactive).
On the same count and under the same terms, for `COc1ccc(OC)c(/C=C2\N=C(c3ccccc3)OC2=O)c1` the value was 60.8% (active); for `COc1ccc(Cc2noc(-c3ccc(OC)c(OC)c3)n2)cc1OC`, 0.9% (inactive); for `O=S(=O)([N-]c1nc2ccccc2nc1-[n+]1ccccc1)c1ccccc1`, 9.8% (inactive).
The same measure, in the same setting: for `COc1ccccc1-c1ccc(/C=C2/C=C(C)OC2=O)o1` the value was 48.6% (inactive); for `O=C(NC(NC(=O)c1ccccc1)c1cccc([N+](=O)[O-])c1)c1ccccc1`, 4.1% (inactive).
Take `CN(C)c1cccc2c(C=C(C#N)C#N)ccc(N(C)C)c12`: the inhibition (at 20 µM) is 89.8% (active).
Regarding `O=C(Nc1ccccc1C(=O)O)c1cccc(C(=O)Nc2ccccc2C(=O)O)c1`, the inhibition (at 20 µM) is 34.2% (inactive).
With `O=C(Nc1nc(-c2ccco2)c(-c2ccco2)s1)C1CCC1`, where the note is “at 20 µM”, the inhibition was 63.8% (active).
In the case of `COc1ccc(-c2cc(C(=O)Nc3ccc(S(=O)(=O)Nc4onc(C)c4C)cc3)c3ccccc3n2)cc1`, the inhibition was 64.1% (inactive) (at 20 µM) and 40.8% under setting [1].
Consider `CCOC(=O)C1Cc2c([nH]c3ccccc23)CN1` (configuration not stated), for which the inhibition (at 20 µM) was -0.5% (inactive).
As for `COc1ccc(Cc2noc(-c3ccccc3)n2)cc1OC`, the inhibition (at 20 µM) was 61.8% (active).
The same measure, in the same setting: then `O=C(/C=C/c1ccccc1)NCCSCc1ccccc1Cl`, with -2.6% (inactive).
